From the supplement of paper PMC12632987 come the findings set out here.

In the assay the target is T1, USP38, Q8NB14.
T1 chain: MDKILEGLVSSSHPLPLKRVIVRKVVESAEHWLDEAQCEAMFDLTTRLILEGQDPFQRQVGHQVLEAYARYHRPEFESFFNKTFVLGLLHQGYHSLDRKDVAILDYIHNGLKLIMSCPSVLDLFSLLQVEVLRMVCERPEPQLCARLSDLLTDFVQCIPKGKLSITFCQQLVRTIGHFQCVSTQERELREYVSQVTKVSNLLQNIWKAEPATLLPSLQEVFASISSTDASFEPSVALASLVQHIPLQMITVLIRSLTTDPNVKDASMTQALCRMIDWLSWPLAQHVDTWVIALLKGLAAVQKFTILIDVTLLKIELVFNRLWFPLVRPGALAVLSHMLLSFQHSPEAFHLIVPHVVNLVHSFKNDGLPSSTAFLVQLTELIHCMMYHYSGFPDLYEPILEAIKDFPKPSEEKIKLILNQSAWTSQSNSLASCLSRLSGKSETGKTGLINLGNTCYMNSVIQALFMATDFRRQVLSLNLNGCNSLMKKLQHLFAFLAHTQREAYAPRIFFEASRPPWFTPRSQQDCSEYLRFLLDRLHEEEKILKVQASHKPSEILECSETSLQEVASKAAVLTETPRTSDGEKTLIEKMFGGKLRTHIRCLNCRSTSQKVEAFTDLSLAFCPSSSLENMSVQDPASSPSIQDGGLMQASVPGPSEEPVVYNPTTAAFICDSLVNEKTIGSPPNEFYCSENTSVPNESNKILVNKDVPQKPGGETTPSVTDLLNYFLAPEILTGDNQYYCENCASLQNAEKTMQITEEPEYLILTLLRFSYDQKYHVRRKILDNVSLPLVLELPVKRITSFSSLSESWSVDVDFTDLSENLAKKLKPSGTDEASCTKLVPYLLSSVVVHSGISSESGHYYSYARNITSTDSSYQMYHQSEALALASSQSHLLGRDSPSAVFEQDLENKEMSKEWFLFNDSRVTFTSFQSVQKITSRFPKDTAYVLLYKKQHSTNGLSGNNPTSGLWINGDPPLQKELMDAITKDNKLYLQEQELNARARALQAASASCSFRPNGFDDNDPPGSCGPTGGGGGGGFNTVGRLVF
The assay can be described thus: median log2 fold change of GCK-ALFA target abundance (FLAG IP / Myc IP barcode read proportion) (log2 ratio); each designed protein is fused to an ALFA-tag nanobody in HEK293 cells to bring the named protein to FLAG-tagged glucokinase (GCK); Myc marks an untargeted standard; higher = target protein stabilised (more abundant). Particulars: target protein: 3xFLAG-MCP-GCK-ALFA reporter; HEK293 landing pad (RPLP). An outline of the steps:
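HEK293 landing-pad cells received a recombined binder library fused to the ALFA nanobody and were induced with 2 μg mL^−1 doxycycline, then transfected with a plasmid encoding a FLAG-tagged target and a Myc-tagged standard. Lysates were collected after 48 h for anti-FLAG and anti-Myc immunoprecipitation, and the circular RNA barcodes were reverse transcribed, amplified and sequenced. Target abundance for each binder is the median log2 ratio of FLAG to Myc barcode read proportions. Barcodes had to reach a proportion of at least 10^−7 in both replicates, each binder needed at least 3 barcodes per replicate, a pseudocount of 10^−6 was applied, and the two replicates were pooled.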

B1: usp_38_diff_out_17_125_220 (protein)
chain: SDEELKKKAEELLKKAEELLKQAEKALEEGAPFEEIEKLLDEAADALGELAKTLRELREKSKDPAQAAKFIKEATEKANELIDRYTELATRAFLRQAEAA
As for B1, the “median log2 fold change” value came to 0.167.

B2: usp_38_diff_out_16_37_207 (protein)
chain: GEEKLKEFKKFMEEAMKKAKKLAEEAKKLAKEGKDKKEIEKLQKELDKLLDEVNEKTTEVLEEVPEKADEILAEYDKAATTIAEAGATIRAELRKARAAE
B2: the “median log2 fold change” value was found to be 0.0801.

B3: usp_38_diff_out_17_125_212 (protein)
chain: MFEELKKKIEELLEEARRLVEEAERALAAGAPTAEVRRLLDQAADALGQLAVELRKLREESKDKAQAAKVIKEATKEANELIDRLTELETRVFLREAEAA
Consider B3, for which the “median log2 fold change” value is -1.04.

B4: usp_38_diff_out_17_26_238 (protein)
chain: EAEERRKEARKLLEELKEKTEKDLEEIRKLIKEGKFEEAEKLLDETIDYVTEKSTEILELAADDDELFAEALAAIDEIFDKLAAAGKELREAKREAREKE
Regarding B4, the “median log2 fold change” value is -0.0599.

B5: usp_38_diff_out_17_125_218 (protein)
chain: SDEELKKEIERLLEEAERLLEEAEKALEEGAPFEEIRKLLDEAADALGQAAVKLRELREKSEDPAQAAKFIKEATERANELIDRYTELATRAFLREAEAA
On to B5, for which the “median log2 fold change” value turned out to be 0.0443.

B6: usp_38_diff_out_17_125_215 (protein)
chain: SDEELKKEIEKKLKEAEELLKEAEKALEAGAPAEEVEKLLDAAADALGQLAVLLRELREKSKDKAQAAKFIKKATEEANKLIDRYTELAERNFLRVAEEQ
As for B6, the “median log2 fold change” value was -0.432.

B7: usp_38_diff_out_16_37_210 (protein)
chain: GEEVLKEFKEFMEKAIEEAKKLAEEAKKLAKEGADIEELKKLKEELEKLIDEAVEKTTEALEKVPEKIEEIFAEFDKFADEAAKAGKEIDKAIKEAKKKK
Regarding B7, the “median log2 fold change” value is -0.522.

B8: usp_38_diff_out_17_26_234 (protein)
chain: SAEEERRRARELLEELRRRTEEALARIRELIAAGRFAEAQALLDATVTEVTATATEIFELAADDDELLDEVNRAVGEIFDRLAAAGRELREARRAAAAAA
Take B8: the “median log2 fold change” value is -0.0515.

B9: usp_38_diff_out_17_130_224 (protein)
chain: SAEEVEALKEYLEAEKKNVESVKEDAKKDFERAKKNPVTLDRVEHALEGNIKYMEETIKEAEKLKKEYPEVKEAADKLIKAAKKAKEEFEKYLKEVKALK
B9: the “median log2 fold change” value is 0.401.

B10: usp_38_diff_out_17_26_235 (protein)
chain: SAEEKRKKALELLKELEKETEKELEEIEKLIKEGKFEEAEKKLDELVTKTTEKTTEILELAADDPELVEEVLKSYDKISDKIAEKYKELQEAKKKARAEA
For the molecule B10, the “median log2 fold change” value was 0.284.

B11: usp_38_diff_out_16_37_208 (protein)
chain: AEAKLAEFAAFMERAIEEARRLAEEARRLAEEGAPVEEIERLLEELRRLLDEVVERTTEVLEEVPEHADEILALYDRAATEIAEAGQEIREELRRRREEE
Take B11: the “median log2 fold change” value was -0.00395.

B12: usp_38_diff_out_16_37_211 (protein)
chain: MEEEIEKARKEMEEHLEKALELAERALKLVEEGASEAEIEKAMQEATDALLKAGRAAAELIHLDPSLEDEVVARYDEVATRVAALLREVQEALRARRAAE
Regarding B12, the “median log2 fold change” value was 0.0682.

B13: usp_38_diff_out_16_37_206 (protein)
chain: AEKLLAEFKAFVEEIIERARRLAEEARRLAEEGAPIEEIERVLRELEELLDELVERTTEVLEKVPEHADEILAEYDRAATEIAEAGAEIRKALRERKEKE
As to B13, the “median log2 fold change” value is -0.0578.

B14: usp_38_diff_out_16_37_205 (protein)
chain: GEELLEEFRRFMEEAEREARRLAEEARELAEKGADIEEIERVLEELERLLDEVVERTTEVLEAVPEHADEILAEYDRAATTLAEAGKEIREKLREAKEKE
With B14, the “median log2 fold change” value was -0.436.

B15: usp_38_diff_out_17_26_237 (protein)
chain: SAEEKRKEAEKLLEELEKYVKETLEKIDKLIEEGKFEEAKKLLDELVTETTKRFTEILELAADDPELMDKALAKYDELSGQIAARYRRLEEARREAEAKA
Consider B15, for which the “median log2 fold change” value turned out to be 0.259.

B16: usp_38_diff_out_17_130_227 (protein)
chain: SAEEIESLKEYLRAEKENLKSVKEEAKKNLERAKKNPVTLDRVSHGLEGVATYAEDTIKEAKELLKKYPEVAEEAKELIKVAEEARKEAKELLKEVEKLK
B16: the “median log2 fold change” value worked out at 0.32.

B17: usp_38_diff_out_17_125_214 (protein)
chain: DFEELVKKIEELLAEAEKLVKEAKKLLEEGAPPAEVRAALDKARDALGALAKALRELRRTSKDKAQAAKVIKEANEKADKLIDELTKLETEVFLREADAA
Turning to B17, the “median log2 fold change” value was -0.149.

B18: usp_38_diff_out_17_26_230 (protein)
chain: AAEERRREARELMRELERRTAEALKEIEKLIEEGKLEEAEKKLDELVDEFTELATRLLELAADDDELFEEAVRVIDAAADRIAAAGNLLREAKKKKREEE
On to B18, for which the “median log2 fold change” value is -0.167.

B19: usp_38_diff_out_17_125_216 (protein)
chain: SDEELKEKAEELLKKAEELLKEAEKLLEEGAPAEEVEKKLDEAADALGQLAVTLRELREKSEDKAQAAKFIKELTKKANELIDRYTELATANFQRVADAQ
For B19, the “median log2 fold change” value is -0.484.

B20: usp_38_diff_out_17_26_236 (protein)
chain: SAEERREEARRALEELRADTDAALKEIDALIKAGKFEEAQALLDKLVDDFTKRATEILELAADDPELMDEALRAIGEVADKIAAAGSRLRAARKAAREAA
Take B20: the “median log2 fold change” value came out at 0.0259.

B21: usp_38_diff_out_17_26_239 (protein)
chain: SSEEKRKEAEKLLKEMEEKTEEALKEIDKLIAEGKFAEAQKLLDETIDYVTEKSTEILELASDDDELFEKVMEKIDKISDRLAAAGARLRAARRAARAAA
With B21, the “median log2 fold change” value was -0.0256.

B22: usp_38_diff_out_17_125_221 (protein)
chain: TDEELKKEIEEALKKAEELLKKAKKLLEEGAPFEEIRAELDKAADALGKLAVLLRELREKSEDKAQAAKFIKEATERANKLIDEYTKLATEAFLREAEAA
With B22, the “median log2 fold change” value was -0.359.

B23: usp_38_diff_out_17_26_231 (protein)
chain: SAEAARAKAEALLKELVAETDKALKEIDKLIKEGKFEEAEKLLDETVDKVTEKATEIFELAADDEALLDKANKTIGDIFDKLAARYKELQAARKAAKAAA
Consider B23, for which the “median log2 fold change” value was -0.439.

B24: usp_38_diff_out_17_125_217 (protein)
chain: SSEELKEEIEKALKEAEELLKKAKELLEAGAPFEEIMAALDKAADALGKLAVLLRKLREESEDPAQAAKFIKEATKRADELIDEYTKLATEAFQREADAA
Consider B24, for which the “median log2 fold change” value was -0.0349.

B25: usp_38_diff_out_17_26_240 (protein)
chain: SMEERRKEARKLLEEMEKRVEEDLKKIRELIKEGKFEEAEELLNKTIDYVTETSTKILELAADDDELFDEAMEAIDKISDKLAEAGKELREAKREAREKA
Take B25: the “median log2 fold change” value was found to be 0.0157.

B26: usp_38_diff_out_17_130_223 (protein)
chain: SEDEIEALKEYLEAEKKNIKSVAEEAEKDFERAKKHPVTLDRALHALDGVIKYYEETIEEAKKILKEYPEVKEAAEELIKTAEEAKKKAEKLKKELEKLK
For B26, the “median log2 fold change” value was 0.232.

B27: usp_38_diff_out_17_130_228 (protein)
chain: MEEEIESLKEYLEAEKKNLESVAKQAEEDYERAKKNPVTLDRVIHGLEGVATYAEDTIKEAKELIKEYPEVKEEAEKLIKVAEEAKKKAEALKKKLEALK
On to B27, for which the “median log2 fold change” value was found to be 0.184.

B28: usp_38_diff_out_16_37_204 (protein)
chain: GEELLKEYKEFVEKVIKEAKKLAEEAKKLAKAGADLAEIRAIQEKLNELLDELVERTTEVLEKVPEHAEEILEEYDKAATEIAKAGAEIRAELRKAKAAA
As to B28, the “median log2 fold change” value was -0.535.

B29: usp_38_diff_out_17_125_213 (protein)
chain: AEAALIAEIEALLAEATAKVKEAEALLKAGAPTEEVLKALDAARDALGALAVALERLRRESADRAQAAAVIKAATAEADKLIDRLTELETEAFLRQAEEA
As for B29, the “median log2 fold change” value is 0.41.

B30: usp_38_diff_out_17_125_219 (protein)
chain: SDADLEAEAKALLAEAKALLKEAEKLLKEGAPFEEIRKKLDAAADKLGQLAVTLQQLRDKSKDKAQAAKFIKEMTAEANKLIDEYTKLATEAFLREAEEA
Consider B30, for which the “median log2 fold change” value was -0.0439.

B31: usp_38_diff_out_16_37_209 (protein)
chain: AEKVLEEFKKFMEEAIKRAEEIGRRARELEEEGADLEELERLLEELERLLDEAVKRLTEALEKVPEKIEELFAIYDEFADAAARAGAIIREAIRRARERA
For the molecule B31, the “median log2 fold change” value was found to be 0.0185.

B32: usp_38_diff_out_17_130_225 (protein)
chain: SADEVEALKEYLEAEKANIEAVAADAERDLARAKRLPVTLPRVRHALEGNIKYMEETIKEAEEIKKKYPEVAAAADALIKAARDAKAKFEAMLAEVDALE
As to B32, the “median log2 fold change” value stood at 0.15.
